Assay outcomes (PubChem BioAssay)
This excerpt belongs to a sample that is enriched for hits.
ST2 inh = IL1RL1 inhibition; Q01638; AlphaLISA ST2-Fc/biotin-IL-33 interaction, 1 h; inhibition, % for hits at 17 µM; 78,000 tested, 2.3% active; in the data active means inhibition above about 30%
Target sequence (Q01638 whole entry, looked up): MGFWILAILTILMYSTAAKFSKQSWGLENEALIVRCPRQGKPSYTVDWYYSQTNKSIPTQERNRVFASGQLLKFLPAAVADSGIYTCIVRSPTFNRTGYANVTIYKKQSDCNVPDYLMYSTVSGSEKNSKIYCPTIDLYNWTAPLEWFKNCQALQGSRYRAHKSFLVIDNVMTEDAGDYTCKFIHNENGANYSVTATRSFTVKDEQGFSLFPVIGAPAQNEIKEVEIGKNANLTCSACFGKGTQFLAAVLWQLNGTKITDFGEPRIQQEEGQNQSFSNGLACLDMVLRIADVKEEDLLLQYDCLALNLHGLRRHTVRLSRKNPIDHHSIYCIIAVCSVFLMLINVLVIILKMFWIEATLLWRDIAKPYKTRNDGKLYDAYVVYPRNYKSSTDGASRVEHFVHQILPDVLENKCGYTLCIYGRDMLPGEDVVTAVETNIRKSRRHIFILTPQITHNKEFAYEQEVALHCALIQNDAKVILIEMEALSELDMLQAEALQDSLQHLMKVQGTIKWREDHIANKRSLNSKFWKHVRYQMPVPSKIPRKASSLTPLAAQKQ
* marks the source's active call; other numbers are inactive results; i = inactive; ! = repeats disagree.

SMILES	ST2 inh
CC12CN(C(C)(C)C)CC(C)(CN(C(C)(C)C)C1)C2=O	i
CC1(C)CC(=O)C2=C(C1)Nc1ccccc1N(C(=O)Cc1ccc(Cl)cc1)C2c1ccco1 (configuration not stated)	i
Cn1cc(C(=O)NCc2cccs2)c2c3ccccc3n(C)c2c1=O	i
COc1cc(Br)c(Br)c(C=Nc2ccc(F)cc2)c1O	i
Cc1c(CC(Cl)(Cl)Cl)c2c(n1O)CC(C)(C)CC2=O	i
CN1C[C@@H](NS(=O)(=O)c2ccc(Cl)cc2)C[C@H]1c1nc(-c2ccccc2)no1	i
CN1C[C@@H](NC(=O)C2CCCCC2)C[C@H]1c1nc(-c2ccccc2)no1	i
Cc1ccc(C(c2sc3nc(C)nn3c2O)N2CCC3(CC2)OCCO3)cc1 (configuration not stated)	i
CC1(C)CC(=O)C2=C(C1)Nc1ccccc1N(C(=O)Cc1ccc(Cl)cc1)C2c1cccnc1 (configuration not stated)	40%*
N#Cc1ccc(-c2ccncc2)nc1SCc1ccc(F)cc1	34%*
CCCOC(=O)C(C)Oc1ccc2c(=O)c(Oc3ccccc3Br)coc2c1 (configuration not stated)	i
CCSCCOC(=O)C1=C(C)NC2=C(C(=O)C(C(=O)OC)C(C)C2)C1c1ccccc1OC (configuration not stated)	i
Nc1nc(COc2ccccc2Cl)nc(N2CCOCC2)n1	i
CN1/C(=C\C(=O)c2ccc([N+](=O)[O-])cc2)C(C)(C)c2ccccc21	36%*
Cc1nc2ccccc2c2c1C(=O)N(c1ccc(F)cc1F)C2=O	i
COc1ccccc1N=Cc1c(O)ccc2oc3c(c12)CCCC3	31%*
CCOc1ccc(/C=C2\C(=O)NN(c3cccc(Br)c3)C2=O)cc1OCC	i
O=C(CCC1CCN(CCCC(F)(F)F)CC1)Nc1ccccc1Cl	i
COc1ccc(C(=O)Nc2ccc(I)cc2Cl)cc1[N+](=O)[O-]	i
COc1ccc(CCC(=O)NCc2ccncc2)cc1	i
O=C(Cn1c(=O)[nH]c2ccsc2c1=O)N1CCN(c2ccccc2)CC1	i
C=CCN1C(=O)CSc2ccc(C(=O)NCc3ccc(C)cc3)cc21	i
COc1ccc(Nc2c(-c3ccco3)nc3ccc(Br)cn23)cc1	i
CCOc1ccc(CN2CCc3ccccc3C2)cc1	i
CN1CCCC(CO)(Cc2ccccc2)C1 (configuration not stated)	i
SMILES	ST2 inh
Cn1cc(CN2CCN(Cc3cccs3)C(CCO)C2)c(-c2ccccc2)n1 (configuration not stated)	i
O=C(c1ccccc1Cl)N1CCN(c2ccc([N+](=O)[O-])cc2)CC1	i
COc1cc(NS(=O)(=O)c2ccc(Cl)cc2)c(OC)cc1NC(=O)c1ccccc1	i
O=C(Cn1nnc(-c2ccccc2)n1)Nc1ccccc1F	i
COc1cccc(NC(=O)CSc2nnc3ccccn23)c1	i
CCOC(=O)CSc1nc2c(c(=O)n1-c1ccc(C)cc1)SCC2	i
OCCN=c1scc(-c2ccc(Br)cc2)n1-c1ccccc1	39%*
COCCOC(=O)C1=C(C)NC2=C(C(=O)CC(c3ccccc3)C2)C1c1cccnc1 (configuration not stated)	i
COc1cc(C)c(S(=O)(=O)N2CCN(c3ccccc3)CC2)cc1C	i
O=C(O)C[C@@H]1CCN(C(=O)Cc2ccccc2)C[C@@H]1CCN1CCN(c2cccc(C(F)(F)F)c2)CC1	i
COc1ccc(Cc2nn[nH]n2)cc1OC	i
CCN(CC)S(=O)(=O)c1ccc(OC)c(NC(=O)Cc2ccccc2[N+](=O)[O-])c1	i
COc1ccc2nc3sc(C(=O)NCc4ccccc4OC)cc3cc2c1	i
Cn1c(=O)c2c(nc3n(CCCO)c(-c4ccc(F)cc4)cn23)n(C)c1=O	i
CCCCOC(=O)c1ccc(OC(=O)c2cc3ccccc3oc2=O)cc1	i
O=C(Nc1cc(Cl)ccc1Cl)[C@@H]1C[C@@H]1c1ccccc1	i
CCOC(=O)c1c(C)n(-c2ccccc2)c2ccc(OC(=O)c3ccco3)cc12	i
Fc1cnc(Nc2ccccn2)nc1N1CCOCC1	i
COc1cccc(/C=C2/C(=O)NN(c3ccc(C)c(Cl)c3)C2=O)c1	i
COCc1c(C(=O)NCc2ccc3c(c2)CCCN3C)cnn1-c1ncc(C)c(-c2cccs2)n1	39%*
Cc1ccc(-c2noc(COc3ccccc3Cl)n2)cc1	i
N#CC1=C(N)OC2=C(C(=O)CCC2)C1c1cccc([N+](=O)[O-])c1 (configuration not stated)	i
CCN1C(=O)c2ccc(Br)cc2C1=O	i
Cn1c(=O)cc(SCC(=O)NCCCN2CCCC2)c2ccc(Cl)cc21	i
COc1ccc(C2=NN(CN3C(=O)C(=O)c4ccccc43)C(c3ccc(OC)cc3)C2)cc1 (configuration not stated)	36%*
SMILES	ST2 inh
Cc1ccnc(NC(=O)C2CC(=O)N(c3ccc(F)cc3)C2)c1 (configuration not stated)	i
COc1cc2c(cc1OC)C(C(=O)N1CCC(C)CC1)C(c1cccs1)N(C)C2=O (configuration not stated)	i
CSC1=N/C(=C\c2ccccc2OCc2ccccc2)C(=O)S1	64%*
CC(Nc1cc(N2CCN(S(=O)(=O)N(C)C)CC2)ccc1[N+](=O)[O-])c1ccccc1 (configuration not stated)	30%*
CC1CC(=O)C2=C(CCC3(O)C2C(=O)c2cccc(O)c2C3O)C1 (configuration not stated)	31%*
CCc1nc(N2CCN(CC)CC2)c2c3c(sc2n1)CCCC3	i
CC(NCC(=O)Nc1cnccn1)c1ccccc1-n1cccn1 (configuration not stated)	i
COc1ccc(OC)c(NS(=O)(=O)c2ccc(NS(=O)(=O)c3ccc(C)cc3)cc2)c1	i
O=C(CC[C@@H]1CNC(=O)[C@@H]2C[C@H](NC(=S)Nc3ccc(Cl)cc3)CN12)NC1CC1	i
Cc1cccc(N=C2NC(=O)c3cccc([N+](=O)[O-])c32)c1	i
O=c1oc2c(CN3CCCCC3)c(O)ccc2cc1-c1nc2ccccc2s1	i
O=C(O)C[C@@H]1CCN(C(=O)Nc2ccccc2)C[C@@H]1CCN1CCN(c2ccc(F)cc2)CC1	69%*
C#CCOc1c(Br)cc(C=O)cc1OCC	i
CCOC(=O)C1=C(C)NC2=C(C(=O)c3ccccc32)C1c1cc(Br)ccc1OCC (configuration not stated)	i
N#CC1=C(N)Oc2n[nH]c(-c3ccccc3)c2C1c1ccc([N+](=O)[O-])cc1Cl (configuration not stated)	i
Cc1ccc(N(CC(=O)O)S(C)(=O)=O)cc1C	i
COc1ccc(CCNc2oc(COc3cccc(C)c3)nc2C#N)cc1	30%*
O=[N+]([O-])c1ccccc1Sc1c(-c2ccccc2)nc2ncccn12	i
COc1ccc(-c2n[nH]c(C)c2Oc2ccccc2)c(O)c1	i
Cc1ccc(-c2nc3ncccc3o2)cc1NC(=O)COc1ccc(Br)cc1	i
CC(C)C(NC(=O)C1CCCCC1)C(=O)NCc1ccco1 (configuration not stated)	i
COc1ccc(OC)c(C2NC(c3cc(OC)ccc3OC)C(C)C(C)(O)C2C)c1 (configuration not stated)	i
CC(=O)C1=C(O)C(=O)N(Cc2ccco2)C1c1ccc([N+](=O)[O-])cc1 (configuration not stated)	i
COc1cc(NC2OC(=O)c3ccccc32)c(OC)cc1Cl (configuration not stated)	i
COc1cccc(OC)c1OC	i
O=C1CCN(C(=O)c2nn(CCc3ccccc3)c3c2CN(C(=O)Cc2cccs2)CC3)CCN1	33%*
O=C(c1cnc2cccnn12)N1C[C@@H]2C[C@H](C1)[C@@H]1CCCC(=O)N1C2	i
CCOc1ccc(C2Oc3c(cc(Br)cc3OC)C=C2[N+](=O)[O-])cc1OC (configuration not stated)	36%*
Cc1ccc2[nH]c3c(c2c1)CCCC3NCc1ccc(F)cc1 (configuration not stated)	32%*
